PubChem BioAssay
Potency and affinity values are given separately. The source made the active and inactive calls.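 The calls were made as follows: active = fitted dose curve reaches 40% lysis signal rise at or below the highest valid concentration tested for that sample; inconclusive = flat fit between 30% and 70%, or poor curve fit; inactive = signal falls, stays flat within 30%, or no crossing.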

Test: C. neoformans lysis by adenylate kinase leakage – AK release luminescence, cherry-picks, dose response (AID 687000);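 also: luminescent detection of adenylate kinase leaking from lysed yeast; 0% = median neutral control signal and 100% = double that signal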
Settings: 4 h, 100% = twice the neutral-control signal; series mostly up to 15 µM; lysis activity: at the top concentration

Row | Structure (SMILES) | lysis activity
1 | COc1ccccc1CNC(=O)COc1ccc2c(c1)CCC2 | -19.2% (inactive)
2 | COCC(=O)N1[C@H](C#N)[C@H](c2ccc(C#Cc3ccccc3F)cc2)[C@H]1CO | -44.9% (inactive)
3 | Cc1ccc(NC(=O)[C@H](C)NC(=O)C2CCN(C(=O)[C@@H](N)CC(C)C)CC2)cc1 | -1.39% (inactive)
4 | C[C@H](O)C#Cc1cnc2c(c1)C(=O)N([C@@H](C)CO)C[C@@H](C)[C@@H](CN(C)C(=O)Cc1ccncc1)O2 | -0.72% (inactive)
5 | CCC(=O)N1[C@@H]2c3cccc(=O)n3C[C@H]1[C@H](CO)[C@H]2C(=O)NCc1ccccc1 | -2.9% (inactive)
6 | Cc1cccc(C)c1NC(=O)C(C)N1CCCCC1 (stereo not drawn) | -16.1% (inactive)
7 | C[C@H]1CN([C@@H](C)CO)C(=O)CCCn2nncc2CO[C@@H]1CN(C)Cc1cccc(C(F)(F)F)c1 | -12% (inactive)
8 | C[C@H](CO)N1C[C@H](C)[C@H](CN(C)C(=O)NC2CCCCC2)OCCCC[C@H](C)Oc2ccc(NC(=O)C3CCCCC3)cc2C1=O | -3.66% (inactive)
9 | COc1ccc(-c2cnc3c(c2)C(=O)N([C@H](C)CO)C[C@H](C)[C@H](CN(C)Cc2ccc(F)cc2)O3)cc1 | 15.5% (inactive)
10 | O=C([C@H]1[C@H](CO)[C@H]2Cn3c(cccc3=O)[C@H]2N1CCC(F)(F)F)N1CCCCC1 | 8.43% (inactive)
11 | C[C@H](CO)N1C[C@H](C)[C@H](CN(C)C(=O)Nc2cccc(F)c2)Oc2ncc(C#CCN(C)C)cc2C1=O | -8.59% (inactive)
12 | CN1[C@H](C(=O)N2CCc3ccccc3C2)[C@@H](CO)[C@@H]2Cn3c(ccc(-c4cccnc4)c3=O)[C@@H]21 | 11.6% (inactive)
13 | CC(=O)N1[C@@H](CO)[C@H](c2ccc(-c3ccccc3)cc2)[C@@H]1CNC(=O)C1CC1 | -10.5% (inactive)
